Data published in the supplement of paper PMC8866396.
Structures can show the parent of a compound that is named as a salt. ± gives the standard deviation of the averaged measurements.

What follows are compounds tested on IL-6-GFP PC-9 (assay: cell viability (CCK-8 OD) relative to DMSO control (fraction of control); higher = more viable cells). Details: compound concentration: 10 uM; treatment time: 48 h.
Outline: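 Compounds from a purchased library of 510 were each tested at a final 10 μM for 48 h on PC-9 and PC-9GR lung cancer cells plated at 3000 cells/well in 96-well plates. These cells overexpressed IL-6-GFP from a lentiviral construct. Viability came from CCK-8 absorbance, given as the optical density of each well over that of the vehicle control well, across independent replicates numbering two.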

SMILES	cell viability
C=CC(=O)Nc1cc(Nc2nccc(-c3cn(C)c4ccccc34)n2)c(OC)cc1N(C)CCN(C)C.CS(=O)(=O)O [Osimertinib mesylate]	0.298 ± 0.12
CC(C)c1nc(CN(C)C(=O)NC(CCN2CCOCC2)C(=O)NC(CCC(Cc2ccccc2)NC(=O)OCc2cncs2)Cc2ccccc2)cs1 (centres undefined) [Cobicistat (GS-9350)]	1.14 ± 0.22
O=C(O)COC(=O)Cc1ccccc1Nc1c(Cl)cccc1Cl [Aceclofenac]	1.1 ± 0.052
CCC(C)C(=O)OC1CC(O)C=C2C=CC(C)C(CCC(O)CC(O)CC(=O)O)C21 (centres undefined) [Pravastatin]	0.999 ± 0.22
Cc1cn(-c2cc(NC(=O)c3ccc(C)c(Nc4nccc(-c5cccnc5)n4)c3)cc(C(F)(F)F)c2)cn1 [Nilotinib (AMN-107)]	1.135 ± 0.0089
O=C(Oc1ccccc1C(=O)O)c1ccccc1O [Sasapyrine]	1.25 ± 0.019
O=C(O)c1ccccc1OP(=O)(O)O [Fosfosal]	1.01 ± 0.21
CNC(=O)c1c(C)oc2cc(Oc3ncnc4cc(OC)c(OC)cc34)ccc12 [Fruquintinib]	1.12 ± 0.08
Cc1cc(S(=O)(=O)[O-])c2c(C)ccc(C(C)C)cc1-2.[Na+] [Sodium gualenate]	0.583 ± 0.022
O=C(O)C1CSCN1 (centres undefined) [Timonacic]	1.01 ± 0.15
CCCCCOC(=O)Nc1nc(=O)n(C2OC(C)C(O)C2O)cc1F (centres undefined) [Capecitabine]	0.459 ± 0.015
C/C=C(/C)C(=O)OC1C(OC(C)=O)C2(CO)C(O)CC3(C)C(=CCC4C5(C)CCC(OC6OC(C(=O)O)C(OC7OC(CO)C(O)C(O)C7O)C(O)C6OC6OC(CO)C(O)C(O)C6O)C(C)(CO)C5CCC43C)C2CC1(C)C (centres undefined) [Escin]	1.14 ± 0.22
CN(C)N=Nc1[nH]cnc1C(N)=O [Dacarbazine]	0.8338 ± 0.005
CC1=C(/C=C/C(C)=C/C=C/C(C)=C/C(=O)Nc2ccc(O)cc2)C(C)(C)CCC1 [Fenretinide]	0.449 ± 0.14
CC(C)(O)c1ccccc1CCC(SCC1(CC(=O)O)CC1)c1cccc(/C=C/c2ccc3ccc(Cl)cc3n2)c1 (centres undefined) [Montelukast]	0.934 ± 0.32
CC(C)OC(=O)CCC/C=C\CC1C(O)CC(O)C1CCC(O)CCc1ccccc1 (centres undefined) [Latanoprost]	1 ± 0.26
CC(=O)Nc1ccccc1 [Acetanilide]	1.24 ± 0.12
COc1cc2nccc(Oc3ccc(NC(=O)C4(C(=O)Nc5ccc(F)cc5)CC4)cc3)c2cc1OC	0.56 ± 0.041
CC1CC2C3CC(F)C4=CC(=O)C=CC4(C)C3(F)C(O)CC2(C)C1(OC(=O)c1ccco1)C(=O)SCF (centres undefined) [fluticasone furoate]	0.961 ± 0.27
CC1CC2C3CC(F)C4=CC(=O)C=CC4(C)C3(F)C(O)CC2(C)C1(O)C(=O)CO (centres undefined) [Diflorasone]	0.833 ± 0.23

SMILES	cell viability
Cc1cccc(N(C)C(=S)Oc2ccc3ccccc3c2)c1 [Tolnaftate]	0.8891 ± 0.0065
CC1CC2C3CCC4=CC(=O)C=CC4(C)C3(F)C(O)CC2(C)C1(O)C(=O)COP(=O)([O-])[O-].[Na+].[Na+] (centres undefined) [Dexamethasone Sodium Phosphate]	0.831 ± 0.039
CCCC(=O)OC1(C(=O)CO)CCC2C3CCC4=CC(=O)CCC4(C)C3C(O)CC21C (centres undefined) [Hydrocortisone butyrate]	1.08 ± 0.073
CN1CCC(=C2c3ccccc3CCc3cccnc32)CC1.O=C(O)/C=C\C(=O)O.O=C(O)/C=C\C(=O)O [Azatadine dimaleate]	0.513 ± 0.013
CC(C)C(=O)OCC(=O)C12OC(C3CCCCC3)OC1CC1C3CCC4=CC(=O)C=CC4(C)C3C(O)CC12C (centres undefined) [Ciclesonide]	0.894 ± 0.16
CC(=O)OC12COC1CC(O)C1(C)C(=O)C(O)C3=C(C)C(OC(=O)C(O)C(NC(=O)OC(C)(C)C)c4ccccc4)CC(O)(C(OC(=O)c4ccccc4)C21)C3(C)C.O.O.O (centres undefined) [Docetaxel Trihydrate]	0.631 ± 0.044
O=C(O)CCCN1CCC(OC(c2ccc(Cl)cc2)c2ccccn2)CC1 (centres undefined) [Bepotastine]	1.06 ± 0.18
Cc1ccc(Cl)c(Nc2ccccc2C(=O)[O][Na])c1Cl [Meclofenamate Sodium]	1.02 ± 0.11
Nc1nc(=O)c2c([nH]1)NCC(CNc1ccc(C(=O)NC(CCC(=O)[O-])C(=O)[O-])cc1)N2C=O.O.O.O.O.O.[Ca+2] (centres undefined) [Leucovorin Calcium Pentahydrate]	1.16 ± 0.28
COc1ccc2cc1Oc1ccc(cc1)CC1c3c(cc4c(c3Oc3cc5c(cc3OC)CCN(C)C5C2)OCO4)CCN1C (centres undefined) [Cepharanthine]	0.73 ± 0.15
S=P(N1CC1)(N1CC1)N1CC1 [Thiotepa]	0.977 ± 0.074
CC1CCN(C(=O)CC#N)CC1N(C)c1ncnc2[nH]ccc12.O=C(O)CC(O)(CC(=O)O)C(=O)O (centres undefined)	1.26 ± 0.04
Cc1cnc(NC(=O)C2=C(O)c3ccccc3S(=O)(=O)N2C)s1 [Meloxicam]	1.4 ± 0.41
O=c1ccc2cc3ccoc3cc2o1 [Psoralen]	1.13 ± 0.057
COc1cc2nccc(Oc3ccc(NC(=O)NC4CC4)c(Cl)c3)c2cc1C(N)=O [Lenvatinib (E7080)]	0.9 ± 0.081
CC/C(=C(\c1ccccc1)c1ccc(OCCN(C)C)cc1)c1ccccc1.O=C(O)CC(O)(CC(=O)O)C(=O)O [Tamoxifen]	0.589 ± 0.053
NC(CCC(=O)NC(CS)C(=O)NCC(=O)O)C(=O)O (centres undefined) [Glutathione]	1.1 ± 0.15
CC(C)CC(NC(=O)CNC(=O)c1cc(Cl)ccc1Cl)B1OC(=O)CC(CC(=O)O)(C(=O)O)O1 (centres undefined) [Ixazomib Citrate (MLN9708)]	0.339 ± 0.12
CC1(C(=O)O)CCC2(C)CCC3(C)C(=CC(=O)C4C5(C)CCC(OC6OC(C(=O)O)C(O)C(O)C6OC6OC(C(=O)O)C(O)C(O)C6O)C(C)(C)C5CCC43C)C2C1.N.N (centres undefined) [Diammonium Glycyrrhizinate]	1.19 ± 0.07
